PubChem BioAssay (Tox21)
Records with an inconclusive call do not appear. Active and inactive are the calls of the source. Calls come from the whole dose curve; as a rule, active = well fitted activation curve with a large enough effect in the repeat runs; inconclusive = weak or mixed curves; inactive = flat fitted curve, though single readings scatter.

Assay: A CellTox Green Cytotoxicity Assay to monitor cytotoxicity in HEK293 cells - 32 hour (AID 1224881); note: nearly all actives have a fitted effect of over 40% in size
Details: CellTox Green fluorescence; series mostly up to 76.8 µM; cytotoxicity increase: at the top concentration
Source text: National Center for Advancing Translational Sciences [NCATS]
NIH Chemical Genomics Center [NCGC]
U.S. Environmental Protection Agency [EPA]
National Institutes of Environmental Health Sciences [NIEHS]
National Toxicology Program [NTP]
Cell-based models are critical for drug discovery. Determining the natural cytotoxic effects resulting from test compounds is an essential research activity. A CellTox Green Cytotoxicity Assay to monitor cytotoxicity in real time of continues cell culture during 40 hours of the compound treatment was used to screen Tox21 10K library compounds in Hek293 cells. CellTox Green Cytotoxicity Assay is a nonlytic, homogeneous, biofluorescent method to measure cytotoxicity in cell culture after experimental manipulation. The assay system uses a proprietary asymmetric cyanine dye that is excluded from viable cells but preferentially stains the dead cell's DNA. […] Viable cells produce no appreciable increases in fluorescence. Therefore, the fluorescence signal produced by the binding interaction with dead cell DNA is proportional to cytotoxicity.
The mixture of Hek293 cell suspension and reagents were dispensed at 600cells/6 ul/well in 1536-well tissue culture treated black solid bottom plates using a Multidrop dispenser. After the assay plates were incubated at a 37 C/5% CO2 incubator for 5 hours, 23 nL of compounds dissolved in DMSO, positive and negative controls was transferred to the assay plate by a pintool work station. The plates were incubated at 37 C for 40 hours. The fluorescence intensity were measured at 0h, 8h, 16h, 24h, 32h and 40h time points using ViewLux plate reader during compound treatment.
% is set by controls: 0 for no effect and ±100 for the full control effect.

| SMILES | cytotoxicity increase |
| --- | --- |
| CN1C(=O)COc2c(C(=O)NC3CN4CCC3CC4)cc(Cl)cc21 (stereo not given) | 2.1% [at 35.3 µM] (inactive) |
| OP(O)c1ccccc1 | -10.5% (inactive) |
| CCCN1CCC[C@@H]2Cc3[nH]ncc3C[C@H]21 | -6.78% [at 35.3 µM] (inactive) |
| BrCC1CO1 (stereo not given) | 2.57% (inactive) |
| ClCCN1CCCC1 | 0.381% [at 35.3 µM] (inactive) |
| CC(=O)OCC1=C(C(=O)O)N2C(=O)[C@@H](N)[C@H]2SC1 | -3.48% [at 15.8 µM] (inactive) |
| CC(=O)CN(CC(C)=O)N=O | 14.7% (inactive) |
| CCCCCCCCBr | -14.6% (inactive) |
| O=C(Cl)CCl | -9.05% (inactive) |
| COC(=O)c1ccc(CBr)cc1 | -4.31% (inactive) |
| ClC(Cl)(Cl)Cl | -0.361% (inactive) |
| C[N+]1(C)CCCCC1 | -12.1% (inactive) |
| CCOC(=O)Nc1cccc(OC(=O)Nc2ccccc2)c1 | 9.74% (inactive) |
| CC(O)CCl (stereo not given) | -0.534% (inactive) |
| O=C(NC(=O)c1c(F)cccc1F)Nc1cc(Cl)c(F)c(Cl)c1F | -0.434% (inactive) |
| CCCOC(=O)Cc1ccc(OCC(=O)N(CC)CC)c(OC)c1 | -9.27% [at 35.3 µM] (inactive) |
| COc1cccc([C@@]2(O)CCCC[C@@H]2CN(C)C)c1 | 1.97% [at 35.3 µM] (inactive) |
| CC[C@H](N)c1ccccc1 | 3.95% (inactive) |
| COc1ccccc1OC | 1.22% (inactive) |
| N#CN=C1SCCN1Cc1ccc(Cl)nc1 | -0.598% (inactive) |

| SMILES | cytotoxicity increase |
| --- | --- |
| CCOP(=O)(CN(CCO)CCO)OCC | 6.64% (inactive) |
| COP(=O)(OC)O/C(C)=C/C(=O)N(C)C | -6.19% (inactive) |
| Oc1ccc2c3c1O[C@H]1[C@@H](O)C=C[C@H]4[C@@H](C2)NCC[C@@]341 | 10.7% (inactive) |
| COc1cccc(C=O)c1 | -11.8% (inactive) |
| CCC1(CC)C(=O)C=CNC1=O | -20.8% [at 35.3 µM] (inactive) |
| Cn1c(CCCC(=O)O)nc2cc(N(CCCl)CCCl)ccc21 | 0.652% [at 35.3 µM] (inactive) |
| Cc1ccc(Cl)c(O)c1 | -25.5% [at 35.3 µM] (inactive) |
| CC(Cl)(Cl)Cl | 18.1% (inactive) |
| O=C(Cl)c1ccccc1 | 1.09% (inactive) |
| CC[C@H](O)C(C[C@H](C)N(C)C)(c1ccccc1)c1ccccc1 | -2.77% (inactive) |
| CCOC(=O)C(Cl)Cc1cc(-n2nc(C)n(C(F)F)c2=O)c(F)cc1Cl (stereo not given) | 3.28% (inactive) |
| COc1ccc(C=O)cc1O | -0.882% (inactive) |
| O=c1[nH]c2ccccc2n1C1CCNCC1 | -0.13% [at 35.3 µM] (inactive) |
| CCCCCCC(=O)CCCCCC/C=C/C[C@@H](O)[C@H](O)[C@@](N)(CO)C(=O)O | -8.63% [at 15.8 µM] (inactive) |
| C[C@]12C=CC(=O)C=C1CC[C@@H]1[C@@H]2CC[C@@]2(C)[C@H]1CC[C@]2(C)O | -13.3% [at 35.3 µM] (inactive) |
| CC(Cc1ccccc1)NCCn1cnc2c1c(=O)n(C)c(=O)n2C (stereo not given) | -18.5% (inactive) |
| C=C1CC[C@@]2(O)[C@H]3Cc4ccc(O)c5c4[C@@]2(CCN3CC2CC2)[C@H]1O5 | 9% [at 35.3 µM] (inactive) |
| CC(C)(C)C(=O)C(Cl)Cl | -15.5% (inactive) |
| CN(C)C1CCCCC1 | 17.4% (inactive) |
| C1CN2CCC1CC2 | 1.2% [at 35.3 µM] (inactive) |
